Measurements reported in ChEMBL document CHEMBL3988442, “University of Dundee, Small-Polar-MMV Screening Library” (2021).

biological target: AMP-activated protein kinase, AMPK (Homo sapiens) (UniProt P54646+O43741+P54619+Q9UGJ0+Q9Y478+Q13131+Q9UGI9); test: AMP-dependent Kinase enzyme assay. An in vitro enzyme assay that detects ADP turnover that is directly proportional to AMPK activity. This uses naive AMPK that is activated during the assay with MK-8722; type: functional; set-up: scale not given: direction of the effect not stated beside the values; conditions: 30 µM

How did the Percent Effect turn out when `CN(C)c1ccc(C(=O)N2CCC(c3cc4ncccc4[nH]3)CC2)cc1` was run?
The Percent Effect was 21.8%.

`COCCN(Cc1cnn(C)c1)c1nc2c(s1)c(C)nn2C` was tested. Which Percent Effect did it give?
The Percent Effect was -0.701%.

Which Percent Effect does the source give for `COC(=O)c1occc1Cn1cc(Br)cn1` here?
The Percent Effect was -0.99%.

How did the Percent Effect turn out when `Cc1nc(COc2ccc(S(=O)(=O)N(C)C)cc2)sc1C` was run?
Its Percent Effect is 5.76%.

For `O=C(NCC1CCOC1)c1cc(-c2ccc(F)cc2)[nH]n1` (centres undefined), which Percent Effect is on record?
Its Percent Effect is -0.741%.

With `CCc1nnc(CS(=O)(=O)c2ccc(C)c(C)c2)n1C` as the compound, how does the Percent Effect read?
Its Percent Effect is 9.9%.

How did the Percent Effect turn out when `Cc1cc(NC(C)c2csc(C)n2)n2nc(C)c(C)c2n1` (centres undefined) was run?
The Percent Effect was 10%.

Which Percent Effect does the source give for `Cc1cc(NC(C)c2nnn[nH]2)n2nc(C)c(C)c2n1` (centres undefined) here?
The Percent Effect was 20.6%.

How did the Percent Effect turn out when `CN1CCN([C@H]2CCN(C(=O)c3cc(Cl)cn3C)C[C@H]2CCCO)CC1` was run?
Its Percent Effect is 13.2%.

For `CS(=O)(=O)NC(=O)c1ccn(-c2ccc(Cl)c(Cl)c2)n1`, which Percent Effect is on record?
The Percent Effect was 4.97%.

How did the Percent Effect turn out when `O=S(=O)(NCCCn1cncn1)c1ccc2c(c1)OCCCO2` was run?
The Percent Effect was 10.2%.

Which Percent Effect does the source give for `COc1cccc(-c2n[nH]cc2-c2nc(CC3CCN(C)CC3)no2)c1` here?
Its Percent Effect is -6.69%.

`COc1ncccc1C(=O)NCCn1cnc(C)cc1=O` was tested. Which Percent Effect did it give?
Its Percent Effect is -2.02%.

`CNc1cc2c(nn1)CCN(C(=O)c1ccccc1-n1cccn1)C2` was tested. Which Percent Effect did it give?
Its Percent Effect is -15.3%.

Which Percent Effect does the source give for `O=C(C1CCCO1)N1CCC(n2cc(-c3ccsc3)nn2)CC1` (centres undefined) here?
Its Percent Effect is 4.03%.

With `CC(C)(C)c1noc(CCC(=O)N2CCNC(=O)C2)n1` as the compound, how does the Percent Effect read?
The Percent Effect was -9.99%.

Which Percent Effect does the source give for `CCC(CN1CCCC1)n1cncc1-c1cnn(-c2ccccc2)c1` (centres undefined) here?
Its Percent Effect is 20%.

`COc1ccc(CN2CC(n3cccn3)C2)cc1F` was tested. Which Percent Effect did it give?
The Percent Effect was -6.94%.

How did the Percent Effect turn out when `CC(NC(=O)N1CCCCCC1)c1ccc(S(N)(=O)=O)cc1` (centres undefined) was run?
The Percent Effect was 5.75%.

For `COCCCC1CCCN(Cc2c(C)ccc3ncccc23)C1` (centres undefined), which Percent Effect is on record?
The Percent Effect was -4.38%.

Which Percent Effect does the source give for `CCC(CC)C(=O)N1CCC2(CC1)c1ccccc1[C@@H](OC)[C@@H]2O` here?
Its Percent Effect is 14%.

Which Percent Effect does the source give for `Cc1nnc(NC(=O)NCCCN2CCC(C(N)=O)CC2)s1` here?
The Percent Effect was 5.59%.

How did the Percent Effect turn out when `Cc1nc(NC(=O)C(C)N(C)Cc2cccc(C#N)c2)sc1C` (centres undefined) was run?
Its Percent Effect is 7.53%.

With `COCCCC1(CO)CCCN(C(=O)c2cnc(C3CC3)nc2)C1` (centres undefined) as the compound, how does the Percent Effect read?
Its Percent Effect is 2.98%.

How did the Percent Effect turn out when `COc1cc(N2CCN(Cc3ccc(C)o3)C(CCO)C2)nc(N)n1` (centres undefined) was run?
Its Percent Effect is 0.197%.

Which Percent Effect does the source give for `CC(C)c1nc(C2CCCN2CCOCC2CC2)no1` (centres undefined) here?
Its Percent Effect is 7.32%.

How did the Percent Effect turn out when `Cc1cc(N2CCCC(N(C)C)C2)n2nccc2n1` (centres undefined) was run?
Its Percent Effect is 1.81%.

For `COc1ccc(C(=O)N2CCN(C(=O)CCCc3cn[nH]c3)CC2)cc1`, which Percent Effect is on record?
Its Percent Effect is 3.5%.

`COc1ccccc1C(NC(=O)CN(C)C(C)C)c1noc(C)n1` (centres undefined) was tested. Which Percent Effect did it give?
Its Percent Effect is -4.19%.

For `CN(C)c1ccc(C(=O)Nc2ccn(CCc3ccncc3)n2)cn1`, which Percent Effect is on record?
Its Percent Effect is 14.4%.

How did the Percent Effect turn out when `c1ncc(-c2cn(CCSc3cnn[nH]3)nn2)cn1` was run?
The Percent Effect was -3.28%.

`Clc1snnc1CN(Cc1cccs1)C1CC1` was tested. Which Percent Effect did it give?
Its Percent Effect is 3.68%.

Which Percent Effect does the source give for `N#Cc1c(N)nc2c(c1-c1c[nH]nc1C1CCCCC1)CC(N)CC2` (centres undefined) here?
Its Percent Effect is 23.9%.

How did the Percent Effect turn out when `CC(C)N1CCC(NC(=O)c2cn(-c3ccc(F)cc3)nn2)C1` (centres undefined) was run?
Its Percent Effect is -3.78%.

How did the Percent Effect turn out when `Fc1ccc(COCC2CCN(Cc3ccccn3)CC2)cc1` was run?
The Percent Effect was 1.48%.

`Cc1nc(CN(C)S(=O)(=O)c2ccccc2C(F)(F)F)no1` was tested. Which Percent Effect did it give?
Its Percent Effect is 4.4%.

With `Cc1cncc(C2CCN(Cc3ccc(S(C)(=O)=O)cc3)CC2)n1` as the compound, how does the Percent Effect read?
The Percent Effect was 5.76%.

How did the Percent Effect turn out when `COCCCN1CCCC(c2nccn2CC2CCC2)C1` (centres undefined) was run?
The Percent Effect was 0.821%.

How did the Percent Effect turn out when `COc1cc(F)c(NCc2nc3ccccc3n2C)cc1OC` was run?
Its Percent Effect is -46.6%.
